From PubChem BioAssay (NCATS) come the findings set out here.

Test [1] deals with Rap guanine nucleotide exchange factor 3 (Homo sapiens) (UniProt O95398). Description: Confirmatory qHTS for agonist of cAMP-regulated guanine nucleotide exchange factor 3 (EPAC1) (AID 1645881).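 Further: EPAC1 catalysed release of BODIPY-GDP from Rap1B seen as fluorescence loss; 100% = effect of cAMP agonist control; nearly all actives have a fitted effect of over 75% in size.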
For test [2], the target named is Rap guanine nucleotide exchange factor 4 (Homo sapiens) (UniProt Q8WZA2). Kind of test: Confirmatory qHTS for agonist of cAMP-regulated guanine nucleotide exchange factor 4 (EPAC2) (AID 1645884).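 Further: nucleotide exchange releases bodipy-GDP from Rap1 and this lowers its fluorescence; on the % scale 0 is the no-effect control and ±100 the full control effect; nearly all actives have a fitted effect of over 65% in size.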
For test [3] the target is unchanged. Description: Confirmatory qHTS for antagonist of cAMP-regulated guanine nucleotide exchange factor 4 (EPAC2) (AID 1645885). Further: nearly all actives have a fitted effect of over 25% in size. Further: potency means the concentration at half of the fitted maximal effect. On activity change, negative = inhibition: on the % scale 0 is the no-effect control and ±100 the full control effect.
The target of test [4] is Rap guanine nucleotide exchange factor 3 (Homo sapiens) (UniProt O95398). Kind of test: Counterscreen qHTS for antagonist of cAMP-regulated guanine nucleotide exchange factor 3 (EPAC1) (AID 1645888).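 Further: fluorescence loss as bound BODIPY-GDP is released from Rap1B; % of control where 0% means no effect.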 Put shortly: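 Rap1B-BODIPY-GDP 250 nM + GDP 50 uM; cpds 7-pt, final 9.74 nM–152 uM (activator mode) or from 7.32 nM upwards (inhibitor mode); RT; FI 480/540 nm at 5 and 30 min, then ± cAMP, reread.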

Inconclusive results are not listed. A number with no mark means an inactive call. Activity calls are given as the source filed them. The call rests on the fitted dose curve; in most records, active means well fitted curve in the direction sought with a large enough effect; inconclusive means small, poorly fitted or top-dose-only effect, or another doubt; inactive means no such curve, though single readings can be large; an effect the other way counts as inactive or inconclusive.

Sequence of Rap guanine nucleotide exchange factor 3 (Homo sapiens) (O95398 whole entry, looked up): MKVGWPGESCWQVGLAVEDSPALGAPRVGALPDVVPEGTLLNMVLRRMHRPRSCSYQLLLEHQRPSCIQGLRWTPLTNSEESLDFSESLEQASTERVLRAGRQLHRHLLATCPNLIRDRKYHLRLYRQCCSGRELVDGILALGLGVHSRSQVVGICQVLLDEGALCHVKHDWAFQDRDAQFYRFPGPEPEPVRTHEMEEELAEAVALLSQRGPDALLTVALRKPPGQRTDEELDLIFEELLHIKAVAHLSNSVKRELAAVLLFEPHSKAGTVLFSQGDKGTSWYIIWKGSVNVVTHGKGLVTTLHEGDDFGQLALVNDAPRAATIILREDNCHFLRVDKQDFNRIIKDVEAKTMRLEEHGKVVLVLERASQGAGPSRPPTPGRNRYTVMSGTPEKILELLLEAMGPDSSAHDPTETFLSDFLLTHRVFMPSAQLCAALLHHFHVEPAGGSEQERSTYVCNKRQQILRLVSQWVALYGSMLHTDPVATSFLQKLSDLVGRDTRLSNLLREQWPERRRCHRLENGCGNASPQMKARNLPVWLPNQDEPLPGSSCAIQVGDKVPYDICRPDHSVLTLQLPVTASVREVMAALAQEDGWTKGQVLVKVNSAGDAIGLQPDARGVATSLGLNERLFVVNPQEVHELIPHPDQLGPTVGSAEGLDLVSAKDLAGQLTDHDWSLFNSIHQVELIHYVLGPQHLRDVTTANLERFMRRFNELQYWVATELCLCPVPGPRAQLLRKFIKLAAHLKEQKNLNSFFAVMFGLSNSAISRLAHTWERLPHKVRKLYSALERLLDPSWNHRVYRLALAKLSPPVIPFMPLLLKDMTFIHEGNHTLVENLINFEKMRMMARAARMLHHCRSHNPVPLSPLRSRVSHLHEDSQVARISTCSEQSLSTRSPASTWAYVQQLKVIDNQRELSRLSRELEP
Sequence of Rap guanine nucleotide exchange factor 4 (Homo sapiens) (Q8WZA2 whole entry, looked up): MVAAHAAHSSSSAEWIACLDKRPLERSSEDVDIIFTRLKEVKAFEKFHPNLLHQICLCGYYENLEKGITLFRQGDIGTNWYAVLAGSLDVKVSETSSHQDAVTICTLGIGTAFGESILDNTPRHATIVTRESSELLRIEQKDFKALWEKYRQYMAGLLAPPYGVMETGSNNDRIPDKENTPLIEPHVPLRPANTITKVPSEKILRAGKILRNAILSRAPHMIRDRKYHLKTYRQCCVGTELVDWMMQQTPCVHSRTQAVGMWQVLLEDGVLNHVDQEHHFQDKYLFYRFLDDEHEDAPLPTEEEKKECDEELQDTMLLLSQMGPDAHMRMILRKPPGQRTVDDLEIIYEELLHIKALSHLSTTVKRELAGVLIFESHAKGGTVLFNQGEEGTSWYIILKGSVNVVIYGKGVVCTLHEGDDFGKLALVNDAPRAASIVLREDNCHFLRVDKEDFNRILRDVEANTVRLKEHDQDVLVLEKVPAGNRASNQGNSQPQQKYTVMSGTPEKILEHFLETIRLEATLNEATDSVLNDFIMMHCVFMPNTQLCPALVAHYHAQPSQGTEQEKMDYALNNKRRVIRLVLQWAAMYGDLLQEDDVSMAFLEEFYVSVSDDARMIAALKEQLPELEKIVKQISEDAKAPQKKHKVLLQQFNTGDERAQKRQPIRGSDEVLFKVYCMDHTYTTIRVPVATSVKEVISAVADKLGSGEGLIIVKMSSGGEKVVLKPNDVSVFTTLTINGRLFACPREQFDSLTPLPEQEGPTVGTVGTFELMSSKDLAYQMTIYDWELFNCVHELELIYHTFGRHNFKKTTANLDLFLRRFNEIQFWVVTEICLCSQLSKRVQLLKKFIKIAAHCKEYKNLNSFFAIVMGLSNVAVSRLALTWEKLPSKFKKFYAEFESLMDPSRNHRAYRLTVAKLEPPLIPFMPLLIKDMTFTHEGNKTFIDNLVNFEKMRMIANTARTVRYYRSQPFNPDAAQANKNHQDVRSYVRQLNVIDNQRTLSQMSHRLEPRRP

As to `CC(=O)c1ccc(OCc2nnn(CC(=O)NS(=O)(=O)c3ccc(C)cc3)c2-c2ccccc2)cc1`, the Potency result in test [1] and in test [3] was “inactive” throughout. In addition, in test [2], the activation is 1.38% [at 17.1 µM, percent relative to cAMP agonist control]. In addition, the activity change, negative = inhibition in test [4] was -5.72% [at 30.8 µM].

As to `O=C(Nc1cccc(F)c1)c1ccc(-c2cccnc2)c2ccoc12`, the Potency result in test [1], in test [2], in test [3] and in test [4] was “inactive” in each case.

As for `CCc1ccc2c(c1)NC(=O)C2(C)Cc1ccc(F)cc1` (stereo not drawn), the Potency result in test [1] and in test [3] was “inactive” each time. For the same molecule, the activation in test [2] was 12.7% [at 17.1 µM, percent relative to cAMP agonist control]. For the same molecule, in test [4], the activity change, negative = inhibition was 16.2% [at 30.8 µM].

In the case of `COc1cc2c(cc1OC)C(c1cccs1)N(C(=O)C(C)C)CC2` (stereo not drawn), the Potency result in test [1], in test [2], in test [3] and in test [4] was “inactive” in each case.

Turning to `C=CCN1C(=O)[C@@H]2Cc3c([nH]c4ccccc34)C(c3ccc(O)cc3)N2C1=S` (stereo partly drawn), the Potency result in test [1], in test [2], in test [3] and in test [4] was “inactive” throughout.

For the molecule `CC(C)CNc1ncnc2onc(-c3ccc(Cl)cc3)c12`, the Potency entry in test [1], in test [2], in test [3] and in test [4] was “inactive” in each case.

As for `Cc1ccccc1C(=O)Nc1sc2c(c1C(=O)N1CCCCC1)CCC(C)C2` (stereo not drawn), the Potency result in test [1], in test [2], in test [3] and in test [4] was “inactive” in each case.

On to `Oc1c(C2=NCCNC(C(F)(F)F)=C2)ccc2ccccc12`, for which the Potency entry in test [1], in test [2], in test [3] and in test [4] was “inactive” throughout.

Turning to `CC(=O)Nc1ccc(N(C(=O)Cn2nnc3ccccc32)C(C(=O)NC2CCCC2)c2ccc(O)c(O)c2)cc1` (stereo not drawn), the Potency entry in test [1], in test [2] and in test [4] was “inactive” throughout. In addition, the Potency in test [3] is 95.3 µM (active).

As to `COn1c2c(c3c4nonc4ccc31)CCCC2`, the Potency entry in test [1], in test [2], in test [3] and in test [4] was “inactive” throughout.

As to `COc1ccc(OC)c(Nc2cc3ccccc3c(=O)[nH]2)c1`, the Potency result in test [1], in test [2], in test [3] and in test [4] was “inactive” in each case.

Turning to `Cc1ccc(-n2c(CCC(=O)O)ccc2-c2cccs2)cc1Cl`, the Potency entry in test [1], in test [2] and in test [4] was “inactive” each time. Further, in test [3], the outcome is “inactive [at 12.7 µM]”.

For the molecule `O=C(/C=C/c1ccccc1Cl)c1ccc(O)cc1`, the Potency entry in test [1] and in test [3] was “inactive” throughout. Besides, in test [2], the activation was 13.2% [at 17.1 µM, percent relative to cAMP agonist control]. Moreover, the activity change, negative = inhibition in test [4] is 8.95% [at 30.8 µM].

In the case of `COC(=O)c1ccc2nc(-c3ccc(F)cc3)c(Cc3ccc(C)cc3)n2c1`, the Potency entry in test [1] and in test [3] was “inactive” each time. Besides, the activation in test [2] was 1.87% [at 17.1 µM, percent relative to cAMP agonist control]. The activity change, negative = inhibition in test [4] is -2.87% [at 30.8 µM].

In the case of `CS/C(=C\C(=O)c1ccco1)Nc1ccccc1Cl`, the Potency result in test [1], in test [2], in test [3] and in test [4] was “inactive” throughout.

`Cc1ccc(NC(=O)CN2C(=O)S/C(=C\c3cccn3-c3cccc(C(=O)O)c3)C2=O)cc1C`: the Potency entry in test [1] is “inactive”. Further, the activation in test [2] is 3.81% [at 17.1 µM, percent relative to cAMP agonist control]. Also, in test [3], the Potency is 0.019 µM (active). For the same molecule, the activity change, negative = inhibition in test [4] is -10.4% [at 30.8 µM].

As to `Cc1cc(SCC(=O)c2ccc(O)c(O)c2)n2nc(C)c(-c3ccccc3)c2n1`, the Potency entry in test [1], in test [2], in test [3] and in test [4] was “inactive” in each case.

In the case of `COc1cc(OC)cc(C(=O)Nc2ccc(NC(=O)c3ccco3)c(Cl)c2)c1`, the Potency result in test [1], in test [2], in test [3] and in test [4] was “inactive” in each case.

For the molecule `CCn1c(SCC(=O)N/N=C/C=C/c2ccco2)nnc1-c1ccccc1`, the Potency result in test [1], in test [2], in test [3] and in test [4] was “inactive” each time.

As for `Cc1ccc(N=Cc2c(O)c3ccccc3n(C)c2=O)cc1`, the Potency entry in test [1], in test [2], in test [3] and in test [4] was “inactive” throughout.

With `O=C(CC(c1ccccc1)c1cc(Cl)ccc1O)N1CCCC1` (stereo not drawn), the Potency entry in test [1], in test [2], in test [3] and in test [4] was “inactive” in each case.

For `COc1ccc(OC)c(NC(=O)CSc2nc(O)cc(=O)n2CC(C)C)c1`, the Potency entry in test [1], in test [2], in test [3] and in test [4] was “inactive” throughout.

For `Cc1ccc(C(=O)c2cn(Cc3cccc(C)c3)c3nc(C)ccc3c2=O)cc1`, the Potency result in test [1], in test [2], in test [3] and in test [4] was “inactive” throughout.

In the case of `CCn1c(=O)c(C(=O)Nc2ccccc2S(N)(=O)=O)c(O)c2ccccc21`, the Potency entry in test [1], in test [2], in test [3] and in test [4] was “inactive” in each case.

As for `C[C@H](CO)N1C[C@H](C)[C@H](CN(C)Cc2cccc(O)c2)OCc2ccccc2-c2c(n(C)c3ccccc23)C1=O`, the Potency result in test [1] and in test [3] was “inactive” each time. For the same molecule, in test [2], the activation was 8.26% [at 17.1 µM, percent relative to cAMP agonist control]. In addition, in test [4], the activity change, negative = inhibition was -3.58% [at 30.8 µM].

Consider `COc1cc(O)c(C(C)=O)c2c1C=CC(C)(C)O2`, for which the Potency entry in test [1], in test [2], in test [3] and in test [4] was “inactive” in each case.

As for `CC1OC(CC(=O)O)CC2=C1C(=O)c1c(O)cccc1C2=O` (stereo not drawn), the Potency entry in test [1], in test [2], in test [3] and in test [4] was “inactive” in each case.
